# A selection: hits, their analogues and other compounds. The true share with any hit is near 3.7%.
# TIM10 inh: growth inhibitors of isogenic TIM10 control yeast, primary screen, counter-screen for tim10-1 yeast inhibitor project, luminescence, uHTS | hit rate 1.4% among 330,000 | inhibition, % at 10 µM | AID 463195, 2010 | S. cerevisiae TIM10 strain growth, BacTiter-Glo luminescence, 24 h;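 active means inhibition of 40% or more at the single tested concentration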;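 further: wild-type TIM10 isogenic control strain grown at permissive 25 °C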
# NLRP3 yeast inh: NALP3 inflammasome inhibitors in reconstituted yeast, primary screen, luminescence, uHTS. Yeast reconstituted NLRP3/ASC/caspase-1, beta-gal luminescence, 24 h. inhibition, % at 10 µM. hit rate 0.39% among 330,000;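 active means inhibition of 50% or more; inactive means inhibition below 50%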;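 further: plate controls were induced DMSO wells for no effect and uninduced yeast grown without galactose for full effect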
# tim10-1 inh: growth inhibitors of tim10-1 mutant yeast, primary screen, luminescence, uHTS; AID 463190, 2010; inhibition, % at 20 µM; hit rate 2.2% among 330,000; S. cerevisiae tim10-1 ts strain growth, BacTiter-Glo, 24 h;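 active means inhibition of at least 40%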;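 further: mutant grown at 25 °C; 0% = DMSO wells with yeast and 100% = wells holding no yeast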
# PfHsp90 set2: growth inhibition of PfHsp90-expressing yeast, primary screen, antimalarial PfHsp90 inhibitor project, S. cerevisiae, BacTiter-Glo luminescence, single point, set 2; inhibition, % at 9.4 µM; BacTiter-Glo ATP, 48 h; yeast lacking PDR1 and PDR3 efflux regulators; hit rate 0.32% among 310,000;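 active means every replicate shows inhibition above about 80%, whatever the replicate mean, limit read from the data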;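 further: 0% = DMSO neutral controls and 100% = 20 µM radicicol positive controls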
# tim23-1 inh: growth inhibitors of tim23-1 mutant yeast, primary screen, luminescence, uHTS; S. cerevisiae tim23-1 growth, BacTiter-Glo luminescence, 24 h; hit rate 1.3% among 330,000; inhibition, % at 20 µM;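 active means growth inhibition of the mutant yeast at or above 50%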;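 further: temperature-sensitive mutant grown at 25 °C; plate controls were DMSO-treated mutant yeast for no effect and medium wells lacking yeast for full effect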
# tim10-1 conf: growth inhibitors of tim10-1 mutant yeast, confirmation, single concentration, luminescence, S. cerevisiae | shares compounds with tim10-1 inh | S. cerevisiae tim10-1 ts strain growth, BacTiter-Glo, 24 h | inhibition, % at 20 µM | hit rate 56% among 7,400;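 active means inhibition of yeast growth at or above a set limit in either of two repeat tests at 20 µM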;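 further: tim10-1 mutant grown at permissive 25 °C to find synthetic lethal compounds; 0% = DMSO yeast wells and 100% = medium wells without yeast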
# TIM10 conf: growth inhibitors of wild-type TIM10 yeast, confirmation, counter-screen for tim10-1 synthetic lethality project, single concentration, luminescence, S. cerevisiae | shares compounds with TIM10 inh | S. cerevisiae tim10 strain growth, BacTiter-Glo luminescence, 24 h | inhibition, % at 10 µM | hit rate 63% among 4,600;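 active means inhibition of yeast growth at or above a set limit in either of two replicates at 10 µM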;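 further: this counterscreen used the strain with wild-type TIM10; 0% = yeast with DMSO and 100% = medium wells lacking yeast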
# tim23-1 conf: tim23-1 mutant yeast growth inhibitors, confirmation, luminescence, single concentration. shares compounds with tim23-1 inh. S. cerevisiae tim23-1 growth, BacTiter-Glo luminescence, 24 h. inhibition, % at 20 µM. hit rate 83% among 4,400;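 active means inhibition above about 39% in either of two replicate wells at 20 µM, limit read from the data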;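 further: temperature-sensitive tim23-1 mutant grown at 25 °C; 0% = DMSO wells with yeast and 100% = medium wells without yeast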
# Active calls of the source: *; nt = no result given.
SMILES,TIM10 inh,NLRP3 yeast inh,tim10-1 inh,PfHsp90 set2,tim23-1 inh,tim10-1 conf,TIM10 conf,tim23-1 conf
Cc1ccc(C(=O)NCC(=O)OC(C)C(=O)Nc2ccc(N3CCOCC3)cc2)s1 (centres undefined),3,2,7,29,10,nt,nt,nt
CCOC(=O)C(C)Oc1cccc2c(=O)n(CC(=O)NCc3ccc(F)cc3)ccc12 (centres undefined),-13,0,4,20,1,nt,nt,nt
CC(CCN1CCN(c2ccccc2)CC1)c1ccccc1 (centres undefined),-3,13,-17,-1,-6,nt,nt,nt
CCOC(=O)c1c2c(c(=S)n(-c3ccccc3)c1N)CCC2,0,-4,54*,0,58*,37*,nt,67*
CCOc1ccc(CCNC(=O)CN2C(=O)NC3(CCCc4ccccc43)C2=O)cc1OCC (centres undefined),0,-16,6,32,1,nt,nt,nt
CC(C)N1C/C(=C/c2ccsc2)C(=O)/C(=C/c2ccsc2)C1,46*,16,40*,4,22,28,34*,nt
CC1(C)CC(=O)C2=C(C1)NC1=C(C(=O)c3ccccc31)C2c1ccc(Cl)cc1 (centres undefined),40*,16,50*,-36,52*,36*,22,46*
COc1ccc(NC(=O)N(C)C[C@H]2Oc3ccc(NC(=O)NC4CCCCC4)cc3C(=O)N([C@H](C)CO)C[C@@H]2C)cc1,3,-7,-2,46,-5,nt,nt,nt
Oc1cc2c(cc1C(c1ccc(Cl)c(Cl)c1)N1CCCC1)OCO2 (centres undefined),33,27,50*,10,63*,39*,nt,45*
CCS(=O)(=O)n1nc(-c2ccc(Cl)cc2)nc1SCc1ccccc1,9,26,40*,nt,62*,2,nt,57*
N/C(=N\OC(=O)c1cccc(F)c1)c1ccccc1,61*,27,55*,nt,68*,56*,62*,66*
O=C(c1ccco1)N1CCN=C1SCc1cccnc1,3,12,12,-5,5,nt,nt,nt
Cc1ccc(NC(=O)c2cccc3cccnc23)cc1,31,40,42*,25,65*,41*,nt,80*
Cc1cc(C)c2c(N)c(S(=O)c3ccc(C(C)(C)C)cc3)sc2n1 (centres undefined),35,8,63*,-5,60*,44*,nt,62*
O=C(N/N=C/c1ccccc1F)NC12CC3CC(CC(C3)C1)C2,14,-4,31,-6,41,nt,nt,nt
CCOC(=O)c1ccc2c(c1)n(CC)c(/C=C/N(C)c1ccccc1)[n+]2CC,1,-2,2,-10,-18,nt,nt,nt
O=C(C1CCN(c2ncnc3c2nc2n3CCCCC2)CC1)N1CCN(c2ccccc2F)CC1,28,17,30,-31,15,nt,nt,nt
Cc1ccc(C)c(OCCC(=O)OCc2csc(CC(=O)Nc3ccccc3C)n2)c1,18,13,18,nt,24,nt,nt,nt
CC(=O)c1cccc(NC(=O)CN(C)S(=O)(=O)c2ccccc2)c1,1,-3,9,-16,0,nt,nt,nt
COc1cc(C(=O)O[C@H]2CC(C)=CC[C@@]3(C)CC[C@@](O)(C(C)C)[C@H]23)ccc1O,29,2,50*,-27,54*,40*,nt,57*
COc1cc(-c2nc3ccccc3s2)ccc1O,49*,26,50*,-14,52*,53*,48*,55*
COc1ccc(-c2c(-c3cc(OC)cc(OC)c3)n(C)c3ccc(-c4ccc5[nH]ccc5c4)cc23)cc1,-7,11,22,-7,14,nt,nt,nt
Cc1ncc2c(n1)NC(=O)NC2,nt,nt,nt,17,nt,nt,nt,nt
C=CCNC(=O)/C(C#N)=C/c1cc(Br)ccc1OC,83*,27,78*,-10,88*,84*,91*,71*
Cc1ccc2c(C)c(C(=O)Nc3cccnc3)oc2c1C,nt,nt,nt,-16,nt,nt,nt,nt
SMILES,TIM10 inh,NLRP3 yeast inh,tim10-1 inh,PfHsp90 set2,tim23-1 inh,tim10-1 conf,TIM10 conf,tim23-1 conf
N#C/C(=C/c1ccncc1)c1nc2ccccc2s1,70*,15,60*,-80,80*,40*,67*,79*
O=C(COC(=O)COc1ccc(Br)cc1)NNC(=O)c1ccccc1,3,3,-7,19,9,nt,nt,nt
O=C(Nc1cc2c3c(c1)CC(=O)N3CCC2)c1ccc(Cl)cc1,-3,13,-21,9,3,nt,nt,nt
Cc1cc2c3c(c1)C1(SCC(=O)N1c1ccc(F)cc1)C(=O)N3C(C)(C)CC2C (centres undefined),42*,8,48*,7,45,40*,41*,nt
COc1cc(/C=N/NC(=O)C(=O)/C=C2\NC(C)(C)Cc3ccccc32)ccc1O,34,-12,28,30,42,nt,nt,nt
COc1ccc(NC(=O)CN(c2ccc(C)cc2)S(=O)(=O)c2c(C)nn(C)c2C)cc1,9,1,29,26,15,nt,nt,nt
Cc1ccc(N=C2NC(=O)/C(=C\c3ccsc3)S2)c(C)c1,47*,30,52*,16,58*,30,-13,66*
C=C(C(=O)c1ccccc1)C(CC(=O)c1ccccc1)c1ccccc1 (centres undefined),58*,14,59*,-4,56*,51*,-23,56*
Cc1cccc(-c2nnc(SCC(=O)C(C)(C)C)n2C)c1,0,4,3,30,9,nt,nt,nt
FC(F)Sc1ccc(NC(=S)NCc2ccccc2)cc1,56*,17,48*,-22,44,41*,44*,nt
COc1cccc(CN(C)C(=O)c2cc(-c3cccs3)nc3ccccc23)c1,0,10,18,28,33,nt,nt,nt
O=C(CCc1nc2sc3c(c2c(=O)[nH]1)CCCC3)NCCc1ccc(F)cc1,-4,13,-12,-5,-16,nt,nt,nt
Cc1cc(C)c(C#N)c(N2CCOCC2)n1,-1,-3,-12,9,2,nt,nt,nt
CCCCc1ccc(/C=C2\C(=O)c3ccccc3C(O)=C2C(=O)OCC)cc1,47*,34,64*,nt,50*,55*,47*,59*
CCc1nc2ccccc2c2nc3ccccc3n12,44*,11,59*,3,51*,46*,22,48*
CC1(C)NC(=O)N(CC(=O)N2CCCC(C(F)(F)F)C2)C1=O (centres undefined),-1,13,0,-2,4,nt,nt,nt
Cc1ccc(OCc2cc(C(=O)N(C)Cc3cnc4ccccn34)no2)cc1C,16,17,27,-20,20,nt,nt,nt
O=C(NCCc1c[nH]c2ccccc12)c1ccc2c(c1)OCO2,11,9,-30,13,-1,nt,nt,nt

# High-throughput results as filed in PubChem.
